High-throughput results from PubChem BioAssay.
This is a sample that favours compounds with a hit; in the whole collection about 2.7% have one here.
SENP8 block-1: blocks the human protease SENP8; inhibition, % at 10 µM; 330,000 tested, 1.2% active; purified SENP8, Z-RLRGG-aminoluciferin cleavage, luminescence; in the data active means inhibition above about 50%
Target sequence (Q96LD8 whole entry, looked up): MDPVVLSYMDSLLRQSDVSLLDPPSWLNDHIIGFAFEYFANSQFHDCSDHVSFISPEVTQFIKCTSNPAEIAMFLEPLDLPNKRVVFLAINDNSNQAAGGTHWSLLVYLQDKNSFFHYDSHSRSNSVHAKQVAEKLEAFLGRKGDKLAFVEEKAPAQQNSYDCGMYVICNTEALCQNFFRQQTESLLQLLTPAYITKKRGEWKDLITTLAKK
SENP7 block: SENP7 protease inhibition. Q9BQF6. recombinant SENP7, Z-RLRGG-aminoluciferin luminescence, 40 min. inhibition, % at 5 µM. 330,000 tested, 1.5% active;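 active means inhibition above about 50% at the single test dose, limit read from the data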;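 further: plate controls were DMSO with enzyme for no effect and no enzyme buffer wells for full effect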
Target sequence (Q9BQF6 706-1050 limits assumed): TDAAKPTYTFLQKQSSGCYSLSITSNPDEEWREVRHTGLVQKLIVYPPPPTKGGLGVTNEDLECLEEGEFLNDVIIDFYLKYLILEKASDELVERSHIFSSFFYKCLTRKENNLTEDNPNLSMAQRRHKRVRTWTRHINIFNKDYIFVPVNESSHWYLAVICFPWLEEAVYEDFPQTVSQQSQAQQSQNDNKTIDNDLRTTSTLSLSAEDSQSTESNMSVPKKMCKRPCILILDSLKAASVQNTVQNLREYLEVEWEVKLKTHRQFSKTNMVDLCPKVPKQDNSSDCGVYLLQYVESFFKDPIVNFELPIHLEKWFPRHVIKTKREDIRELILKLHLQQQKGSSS
HSP90 refold inh: inhibitors of HSP90 luciferase refolding in rabbit reticulocyte lysate; luciferase refolding luminescence, 3 h; AID 1789; 290,000 tested, 0.91% active; inhibition, % at 5.6 µM;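 active means inhibition above the screen-wide mean plus 3 SD, computed separately per campaign, cut at about 16% in these data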;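 further: 0% = DMSO wells and 100% = 60 µM geldanamycin wells; inhibitors lower the luminescence because luciferase stays unfolded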
SENP6 inh: inhibitors of human SENP6 protease. Recombinant SENP6 catalytic domain, aminoluciferin luminescence. Q9GZR1. 330,000 tested, 1.8% active. inhibition, % at 10 µM. AID 2599;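 active means inhibition above about 50% at the single tested dose, limit read from the data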;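 further: plate controls were DMSO wells with enzyme for no effect and DMSO wells lacking enzyme for full effect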
SENP8 block-2: SENP8 (human) protease inhibition; Q96LD8; inhibition, % at 20 µM; recombinant SENP8, Nedd8 substrate fluorescence; 360,000 tested, 0.64% active; AID 602440; in the data active means inhibition mostly above about 40%, no sharp cut-off; inactive means mostly below about 27%
SENP8 confirm: confirmation of human SENP8 protease inhibitors. 6,200 tested, 40% active. inhibition, % at 12.5 µM. shares compounds with SENP7 block. Recombinant SENP8, Z-RLRGG-aminoluciferin luminescence, 60 min;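 active means mean inhibition across replicates above about 50%, limit read from the data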
SENP6 conf: human SENP6 inhibition, confirmed. shares compounds with SENP7 block. recombinant SENP6, Z-RLRGG-aminoluciferin luminescence. inhibition, % at 12.5 µM. 6,200 tested, 58% active
SENP7 confirm: human SENP7 inhibition, confirmed; shares compounds with SENP7 block; recombinant SENP7, Z-RLRGG-aminoluciferin luminescence, 40 min; inhibition, % at 12.5 µM; 6,200 tested, 69% active
Casp3 select: selectivity test for SENP inhibitors: human caspase-3 inhibition | shares compounds with SENP7 block | purified caspase-3, Z-DEVD-aminoluciferin luminescence, 60 min | inhibition, % at 12.5 µM | 6,200 tested, 60% active;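 active means mean inhibition above about 50%, limit read from the data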;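 further: plate controls were enzyme with DMSO for no effect and wells without caspase-3 for full effect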
Luc interf: luminescence interference (SENP counter-screen); shares compounds with SENP7 block; inhibition, % at 12.5 µM; Pre-incubated SENP8/Z-RLRGG-aminoluciferin, luciferase luminescence interference; AID 488919; 6,200 tested, 39% active;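 active means mean inhibition above about 50% when retested at one dose, limit read from the data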;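 further: plate controls were DMSO wells with completed reaction for no effect and substrate without enzyme for full effect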
* = called active by the depositor; i = inactive; x = no result shown; ! = not active in a repeat.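 How the source made its calls, unless noted: active means mean inhibition above about 50% in the one-dose retest (limit read from the data); inactive means the rest.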

SMILES | SENP8 block-1 | SENP7 block | HSP90 refold inh | SENP6 inh | SENP8 block-2 | SENP8 confirm | SENP6 conf | SENP7 confirm | Casp3 select | Luc interf
COC(=O)c1ccccc1NC1=C/C(=N\S(=O)(=O)c2cccs2)c2ccccc2C1=O | 89* | 52* | 4 | 63* | 53*! | 29 | 64* | 18 | 31 | 8
Cc1cccc(N=Nc2ccc(O)c3ncccc23)c1 | 33 | 26 | 3 | 69* | 37 | -15 | -2 | 9 | 48 | 1
Cc1cccc(C)c1OCc1cc(C(=O)N2CCN(c3ccccn3)CC2)no1 | -3 | 2 | 1 | 13 | 12 | x | x | x | x | x
COc1cccc(Nc2nc(-c3ccc4c(c3)OCCO4)cs2)c1 | 30 | 7 | 4 | 55* | -38 | 22 | 32 | 69* | 8 | 8
N/C(=N\OC(=O)c1cccc(F)c1)c1ccccc1 | 77* | 95* | -2 | 91* | 13 | 83* | 85* | 97* | 92* | 78*
O=C(OCC(=O)N1CCC(c2ccccc2)=N1)c1ccc([N+](=O)[O-])s1 | 63* | 15 | x | 56* | 25 | 37 | 74* | 26 | 9 | 7
Cn1cc(Cl)c(C(=O)Nc2nc3ccccc3s2)n1 | 96* | 1 | 9 | 96* | 2 | 14 | 98* | 103* | 96* | 45
O=C(Nc1ccccc1F)n1ncc2cc(Cl)ccc21 | -10 | -2 | -4 | -3 | 19 | x | x | x | x | x
COc1ccccc1-c1nc2cc3ccccc3cc2nc1-c1ccccc1 | 6 | 4 | 3 | 51* | -144 | -4 | 3 | -5 | -3 | -3
CN(C)CCCN(C(=O)COc1ccc(Cl)cc1)c1nc2ccc(F)cc2s1 | 3 | 9 | -4 | 55* | 26 | 6 | -2 | -1 | -1 | -6
O=C(O)c1cccc(N/N=C(\N=Nc2ccccc2)c2ccccc2)c1 | -2 | 7 | x | 11 | 38 | x | x | x | x | x
N=c1oc2ccccc2cc1C(=O)Nc1cccc(F)c1 | 56* | 92* | -7 | 66* | 9 | 43 | 35 | 29 | 62* | 2
Nc1cc(OCC(F)(F)F)cc([N+](=O)[O-])c1 | -9 | -6 | 0 | -10 | 17 | x | x | x | x | x
CN(C)N=Nc1ccc(S(=O)(=O)/N=C(\O)c2ccccc2)cc1 | -5 | -3 | 3 | 0 | 3 | x | x | x | x | x
N/C(=N\OC(=O)c1ccc(Br)cc1)c1ccccc1 | 94* | 99* | -3 | 93* | 13 | 81* | 96* | 102* | 97* | 53*
O=C(NCCC1CCCCN1S(=O)(=O)c1ccccc1)C(=O)NCCN1CCOCC1 (stereo not drawn) | -3 | -12 | x | -16 | 13 | x | x | x | x | x
COc1ccc(C(=O)Nc2ccccc2C(=O)Nc2cc(C)ccn2)cc1 | 58* | 37 | 0 | 64* | -64 | 4 | 6 | 16 | -4 | -2
Cc1ccsc1C(=O)NNC(=S)NCC(C)C | 4 | 10 | 2 | 5 | 6 | x | x | x | x | x
COc1cc2sc3cc(NCC[C@@H]4CCCN4C)ccc3c(=O)c2cc1OC | 50* | 53* | x | 57* | i | 9 | 9 | 13 | 30 | 37
COc1cc(C(=O)Nc2nc3ccc(S(C)(=O)=O)cc3s2)cc(OC)c1C | 2 | 0 | -4 | 9 | -258 | x | x | x | x | x
CCN(CC)c1ccc(C(=O)Nc2cccc(F)c2)cc1 | 59* | 59* | 1 | 84* | -155 | 71* | 74* | 93* | 64* | 68*
Cc1cc(C(=O)NC(=S)Nc2cccc(NC(=O)C(C)C)c2)ccc1[N+](=O)[O-] | 56* | 77* | -3 | 71* | 16 | 24 | 61* | 95* | 78* | 51*
O=C(NNS(=O)(=O)c1ccccc1)c1ccc([N+](=O)[O-])cc1 | -10 | 68* | -5 | -3 | 14 | 8 | 9 | 11 | 4 | -3
Cc1ccc(CSCC(=O)NCCCN2CCOCC2)cc1 | -13 | -10 | -1 | -19 | 0 | x | x | x | x | x
Cc1ccc(C=Cc2ccccn2)cc1 | x | x | x | x | -20 | x | x | x | x | x
SMILES | SENP8 block-1 | SENP7 block | HSP90 refold inh | SENP6 inh | SENP8 block-2 | SENP8 confirm | SENP6 conf | SENP7 confirm | Casp3 select | Luc interf
O=C(N/N=C/c1ccc(F)cc1)c1cc(-c2ccc3c(c2)OCO3)n[nH]1 | -2 | 1 | -1 | -1 | 10 | x | x | x | x | x
COc1ccc(-c2oc3cc(OC(C)=O)cc(OC(C)=O)c3c(=O)c2OC)cc1 | x | x | x | x | i | x | x | x | x | x
CCOC(=O)C1C(c2cccc([N+](=O)[O-])c2)C2C(=O)NN=C2CC1(C)O (stereo not drawn) | -7 | 4 | -3 | -6 | 18 | x | x | x | x | x
Nc1[nH]n(-c2ccccc2)c(=O)c1N=Nc1ccccc1 | 43 | 67* | -3 | 72* | 28 | -4 | 45 | 83* | 42 | -6
CCOC(=O)c1cnc2c(cnn2C)c1NCCCn1ccnc1 | -5 | -5 | -3 | -14 | -1 | x | x | x | x | x
CCCn1c(/C=N/Nc2nc3ccccc3[nH]2)nc2ccccc21 | x | x | -5 | x | -41 | x | x | x | x | x
O=C(COc1ccc(Cl)cc1Cl)Nc1ccccn1 | 98* | 100* | 87* | -10 | 10 | 96* | 98* | 101* | 96* | 80*
COc1cccc(-c2nc(N3CCN(C)CC3)c3ccccc3n2)c1O | 4 | 0 | 1 | -12 | 15 | x | x | x | x | x
CCN(CC)S(=O)(=O)c1ccc(N=Nc2c(N)[nH]c(=O)[nH]c2=O)cc1 | 20 | 26 | 9 | 52* | 43* | 15 | 11 | 14 | 37 | 2
N/C(=N\OC(=O)c1ccccc1)c1cccnc1 | 24 | 56* | 3 | 39 | -7 | 16 | 17 | 61* | 72* | 38
CC(C)[C@@H](CO)NC(=O)c1ccc2c3n(nc2c1)-c1ccccc1CO3 | 82* | 50 | x | 84* | -123 | 91* | 91* | 98* | 95* | 62*
Cc1cc(C(=O)COc2ccccc2C(N)=O)c(C)n1CC1CCCO1 (stereo not drawn) | -4 | 4 | 2 | -19 | 12 | x | x | x | x | x
CC(C)(C)c1ccc(NC(=O)COC(=O)c2ccc([N+](=O)[O-])s2)cc1 | x | x | 9 | x | 20 | x | x | x | x | x
COc1ccc(Nc2ccc(Nc3ccc(OC)cc3)nn2)cc1 | -1 | 12 | 3 | -9 | 15 | x | x | x | x | x
O=C1Nc2ccccc2N(O)N1c1cc(-c2cccc(Cl)c2)no1 | 58* | 60* | -3 | 39 | 12 | 83* | 80* | 93* | 88* | 81*
